Source: PubChem (several laboratories)
SKN-1 inh: suppressors of acrylamide-induced Pgst-4::GFP reporter in worms, primary screen, SKN-1 inhibitor project, whole organism, uHTS, GFP/RFP fluorescence ratio, strain VP596. C. elegans VP596 Pgst-4::GFP/RFP ratio, 24 h. inhibition, % at 21.8 µM. hit rate 0.49% among 360,000. AID 624304, 2012;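 active means interference check ratio from 0.5 to 1.5 plus GFP to RFP signal ratio inhibition reaching or exceeding a fixed threshold, cut at about 30% in these data, passing the limit was not always enough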
CendR NRP1 mod: modulators of CendR peptide binding to NRP-1, primary screen, biochemical, fluorescence polarization, uHTS | Neuropilin-1 (Homo sapiens), O14786 | FAM-RPARPAR peptide binding to NRP-1 | inhibition, % at 25 µM | hit rate 0.85% among 360,000;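 active means inhibition or corrected inhibition above about 18%, plus a signal ratio from 0.5 to 1.5, limit read from the data, passing the limit was not always enough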
MEKK2 mut-MEK5: MEK5 binding signal on mutant MEKK2 PB1, primary screen, biochemical, multiplex bead flow cytometry, Alexa488-MEK5. Alexa488-MEK5 binding to MEKK2 mutant. percent response, % at 10 µM. hit rate 0.35% among 290,000; in the data active means percent response above about 24%, passing the limit was not always enough
MEKK3 PB1 HTS: modulators of MEKK3-MEK5 PB1 binding, primary screen, biochemical, wildtype MEKK3, multiplex bead flow cytometry, Alexa488-MEK5; bead-based flow cytometry, Alexa488-MEK5 binding to MEKK3; actives lie on both sides; 0 = blocked by unlabeled MEK5, 100 = vehicle; hit rate 1.4% among 290,000; binding response (% of control), % at 10 µM; Mitogen-activated protein kinase kinase kinase 3 (Homo sapiens), Q99759; AID 1529, 2009;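 active means binding response more than 3 SD above or below the average of its plate-row segment, actives on both sides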;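 further: Alexa488 bead fluorescence after subtracting the streptavidin-only scavenger bead signal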
Target sequence (Q99759 whole entry, looked up): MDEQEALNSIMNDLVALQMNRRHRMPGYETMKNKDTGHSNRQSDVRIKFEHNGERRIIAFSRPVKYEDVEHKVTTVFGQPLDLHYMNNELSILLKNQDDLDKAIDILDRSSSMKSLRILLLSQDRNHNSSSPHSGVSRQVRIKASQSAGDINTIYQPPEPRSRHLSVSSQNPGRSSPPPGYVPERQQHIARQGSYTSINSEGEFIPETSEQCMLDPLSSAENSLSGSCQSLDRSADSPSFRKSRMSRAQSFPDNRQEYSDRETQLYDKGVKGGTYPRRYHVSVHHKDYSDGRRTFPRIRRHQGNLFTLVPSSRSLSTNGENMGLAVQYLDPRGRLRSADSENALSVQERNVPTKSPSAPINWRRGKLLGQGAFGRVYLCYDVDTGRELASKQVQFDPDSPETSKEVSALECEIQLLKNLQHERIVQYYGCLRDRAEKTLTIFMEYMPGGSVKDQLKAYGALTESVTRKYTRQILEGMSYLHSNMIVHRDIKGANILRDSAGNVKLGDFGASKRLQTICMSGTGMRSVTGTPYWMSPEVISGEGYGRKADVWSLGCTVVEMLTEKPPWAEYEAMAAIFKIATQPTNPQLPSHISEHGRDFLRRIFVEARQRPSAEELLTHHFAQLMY
MEKK2wt PB1 HTS: modulators of MEK5 binding to wildtype MEKK2, primary screen, biochemical, multiplex bead flow cytometry, Alexa488-MEK5; Alexa488-MEK5 binding to MEKK2 WT; actives lie on both sides; binding response (% of control), % at 10 µM; hit rate 1.1% among 290,000; in the data active means binding response below about 67% or above about 130%
Numbers without * were called inactive; · = no result given; [ ] = dose if it differs, or a comment. Shown are actives, neighbours in structure and some others; about 3.2% of the full set was active somewhere.

SMILES	SKN-1 inh	CendR NRP1 mod	MEKK2 mut-MEK5	MEKK3 PB1 HTS	MEKK2wt PB1 HTS
C=CCSc1nnc(-c2ccc(Cl)cc2Cl)o1	85.5*	0.0	·	·	·
c1ccc(SCc2cn(C[C@H]3CC[C@@H]([C@@H]4CC[C@H](Cn5cc(CSc6ccccc6)nn5)O4)O3)nn2)cc1	7.3	23.5*	8.0	102.0	99.0
Cc1nc2n[nH]c(N)c2nc1C	-3.7	-6.4	·	·	·
COc1ccc(NS(=O)(=O)c2ccc(C)c(NC(=O)CN3C(=O)NC4(CCCC4)C3=O)c2)cc1	4.3	30.0*	·	·	·
Cc1nc2ccccc2cc1OCc1ccccc1	31.7	2.9	·	·	·
CC1CCCN(C(=O)CCNS(=O)(=O)c2ccc3c(c2)c(=O)n(C)c(=O)n3C)C1 (stereo not drawn)	0.8	5.7	-1.0	100.0	101.0
Cc1nc2ccccc2c(=O)n1/N=C/c1ccccc1Cl	37.9*	11.3	3.0	104.0	104.0
Cc1ccc(-c2cc(C(=O)NCCCN3CCOCC3)c3ccccc3n2)cc1C	-0.1	5.2	1.0	101.0	108.0
O=C1C=CC(=O)c2c(O)c(N3CCN(CCO)CC3)c(Cl)c(O)c21	32.1	55.2*	·	·	·
O=C(Oc1cccc(Br)c1)c1cccnc1	22.8	7.4	1.0	115.0	112.0
c1csc(-c2csc(-c3cccs3)n2)c1	92.7*	5.0	4.0	111.0	108.0
CC1(c2nnc(-c3ccc(F)cc3)o2)CC(c2c(Cl)cccc2Cl)=NO1 (stereo not drawn)	7.1	29.4*	2.0	97.0	98.0
COc1ccc(C2CC(c3ccc(OC)c(OC)c3)=NN2S(C)(=O)=O)cc1 (stereo not drawn)	5.6	6.8	3.0	105.0	102.0
c1ccc(CCNc2ccc3c(c2)Cc2ccccc2-3)nc1	-1.6	28.8*	·	·	·
O=C(Cn1ccc(NC(=O)OCc2ccccc2)nc1=O)NCc1ccc2c(c1)OCO2	7.7	0.0	·	·	·
Cc1ccccc1C(=O)Nc1ccc2c(C#N)c3nc4ccccc4nc3n2c1	35.8*	-40.2	-2.0	90.0	70.0
Cc1ccc(S(=O)(=O)N2CCN(CC(=O)N(CC(C)C)c3c(N)n(CC(C)C)c(=O)[nH]c3=O)CC2)c(C)c1	4.5	48.7*	2.0	113.0	99.0
Cc1ccc(-n2c(=O)c3cc4c(=O)n(-c5ccc(C)c(C)c5)c(=O)c4c(C(=O)c4ccc(C(=O)O)cc4)c3c2=O)cc1C	-1.0	7.2	-12.0	48.0*[inhibitor]	29.0*[inhibitor]
Cc1ccc(OCC(=O)Nc2cccc(S(=O)(=O)N3CCCCC3)c2)c([N+](=O)[O-])n1	4.1	-1.0	15.0	99.0	116.0
O[C@H]1C[C@H](c2ccc(Cl)cc2)N(Cc2cccs2)C[C@@H]1n1cc(-c2ccc(F)cc2)nn1	9.3	2.8	·	·	·
Cc1c(N2C(=O)c3ccc4c5c(ccc(c35)C2=O)CC4)c(=O)n(-c2ccccc2)n1C	-16.8	11.1	8.0	97.0	99.0
CC(=O)C1=C(C)N(Cc2ccccc2)C(=O)N[C@H]1CCc1ccccc1	8.8	8.5	1.0	108.0	98.0
COc1ccc(/C=N/NC(=O)c2cc(C34CC5CC(CC(C5)C3)C4)[nH]n2)cc1OC	10.7	22.3*	2.0	93.0	101.0
Cc1oc(-c2ccc(Cl)cc2)cc1C(=O)O	-9.1	44.3*	-4.0	97.0	95.0
CN(CCCS(=O)(=O)[O-])c1ccc(/C=C/c2ccc3ccccc3[n+]2C)cc1	37.0*	14.9	-2.0	106.0	103.0
SMILES	SKN-1 inh	CendR NRP1 mod	MEKK2 mut-MEK5	MEKK3 PB1 HTS	MEKK2wt PB1 HTS
CCN(C)C1CN(Cc2cn(CCCC(=O)OC)nn2)S(=O)(=O)C1 (stereo not drawn)	16.7	6.0	·	·	·
CCCOc1ccc(N2C(=O)CC(N(CCc3ccc(OC)cc3)C(=O)c3cccc(F)c3)C2=O)cc1 (stereo not drawn)	35.4*	-3.0	-1.0	101.0	96.0
COc1cccc(CNC(=O)COC(=O)c2nc(Cl)c(Cl)c(Cl)c2Cl)c1	-7.7	-124.7	·	·	·
Nc1ccc(N2CCCC2)c(S(=O)(=O)Nc2cccc(C(F)(F)F)c2)c1	14.3	8.6	·	·	·
c1ccc(Cn2cc(CSc3ccccc3)nn2)cc1	5.7	28.0*	1.0	92.0	89.0
COc1cccc2cc(-c3nc(-c4cccs4)cs3)c(=O)oc12	14.3	47.1*	-10.0	98.0	71.0
O=C(N/N=C\c1cccnc1)c1ccccc1O	7.1	-6.4	3.0	103.0	109.0
